# Measured values taken from PubChem BioAssay (NCI).
# About 83,000 compounds went through this panel and 20% of them were active in at least one assay; those are over-represented in the sample as a whole.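 Interpretation: 100, growth as untreated; towards 0, rising growth inhibition; 0, no net growth; 0 to -100, cell death. Compounds scoring below 10 were considered active.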 Values without a mark were called inactive. Active and inactive are the calls of the source.
# Assays:
# Assay in all cases: NCI-60 one-dose screen, 48 h (100 = growth as untreated, 0 = no growth, -100 = all killed)
# Conditions in all cases: 10 µM unless noted
# [1] = system: DU-145 prostate
# [2] = system: K-562 leukemia
# [3] = system: MALME-3M melanoma
# [4] = system: MDA-MB-231 breast
# [5] = system: RXF 393 renal
# [6] = system: SF-268 CNS
# [7] = system: SF-295 CNS
# [8] = system: SF-539 CNS
# [9] = system: UACC-257 melanoma
# [10] = system: M14 melanoma
# [11] = system: HCT-15 colon
# [12] = system: HT29 colon
# [13] = system: SNB-75 CNS
# [14] = system: SNB-19 CNS
# [15] = system: U251 CNS
# [16] = system: PC-3 prostate
# [17] = system: SK-MEL-5 melanoma
# [18] = system: UACC-62 melanoma
# [19] = system: SK-MEL-28 melanoma
# [20] = system: LOX IMVI melanoma
SMILES,growth [1],growth [2],growth [3],growth [4],growth [5],growth [6],growth [7],growth [8],growth [9],growth [10],growth [11],growth [12],growth [13],growth [14],growth [15],growth [16],growth [17],growth [18] [%],growth [19],growth [20]
CC(C)NCC(O)COc1ccc(CCOCC2CC2)cc1 (stereo unspecified),111%,97.6%,103%,99.6%,97.1%,108%,108%,107%,108%,96.6%,107%,97.9%,99.3%,106%,99.4%,80%,95%,110,118%,
CN1CCN(C(=O)OCCOCCOC(=O)N2CCN(C)CC2)CC1,111%,106%,133%,94.9%,87.8%,102%,85.9%,97.9%,94.2%,103%,96.3%,101%,80.8%,104%,103%,90.1%,104%,102,105%,90.9%
Cc1ccc2nc(NC(=O)CSC(=S)N3CCN(Cc4ccccc4)CC3)sc2c1,-96.9% (active),11.8%,-58% (active),-7.45% (active),-58% (active),-14.9% (active),-13.1% (active),1.99% (active),-63.4% (active),-56.7% (active),-37% (active),-62.7% (active),-93.2% (active),-22.2% (active),-46.3% (active),-40.2% (active),-96.4% (active),,-60% (active),-41.3% (active)
O=[N+]([O-])c1ccc(C=C2C(Cl)=C(Cl)C(Cl)=C2Cl)cc1,73%,7.31% (active),108%,74.8%,0.914% (active),55.1%,86.3%,75.8%,67.7%,36.9%,31.4%,30.9%,81.5%,80.6%,20.1%,58.5%,121%,71.7,107%,
O=C(NCc1cccnc1)c1ccc([N+](=O)[O-])o1,-67.6% (active),22.1%,-61% (active),107%,-9.05% (active),33%,20.8%,-30.9% (active),-7.66% (active),-81.2% (active),-68.1% (active),-68.5% (active),-3.32% (active),16.8%,4.88% (active),24.5%,4.47% (active),,,-77.9% (active)
O=c1c2c(=NCCN3CCCC3)cc3c(=O)n(CCCN4CCOCC4)c(=O)c4c(-c5ccc(CN6CCCC6)cc5)cc(c(O)n1CCCN1CCOCC1)c2c4-3,-26.7% (active),-21.1% (active),-70.1% (active),-46.6% (active),-79.4% (active),-33.1% (active),-12.5% (active),-78.8% (active),-27.1% (active),-78.7% (active),-30% (active),-23.4% (active),-83.5% (active),-9.24% (active),-19.4% (active),-47.2% (active),-44.6% (active),,-67.8% (active),-78.2% (active)
O=c1ccc2ccccc2o1,112%,112%,110%,100%,116%,102%,97.7%,102%,101%,104%,98%,102%,89.4%,112%,104%,82.2%,107%,98.4,108%,109%
O=C1c2c(c3c4cc(Br)ccc4[nH]c3c3ccc4ccccc4c23)C(=O)N1O,103%,71.6%,126%,81.7%,103%,81.1%,84.7%,96.4%,88.5%,94.1%,85.4%,30%,79.8%,85.1%,68.5%,79%,96.7%,59.9,106%,67.8%
O=C1/C(=C/c2ccc(Oc3ccccc3)cc2)N=C(c2ccccc2)N1CCc1cccs1,98%,84%,86.1%,79.8%,92.1%,80.8%,82.9%,104%,99.1%,58.7%,92.4%,35%,63.2%,89%,93.9%,62.1%,95.2%,,94%,62.1%
FC(F)(F)Oc1ccc2c(c1)C[C@H]1C[C@@H](c3ccoc3)N2O1,110%,91.8%,109%,93.9%,134%,126%,91.2%,93.9%,87.4%,117%,95.1%,99.9%,99.5%,105%,94.5%,92.8%,115%,98.8,108%,91.8%
C[C@]1(CO)C[C@@H](O)C[C@]2(C)[C@@H]1CC[C@@]13C[C@@H]4[C@@H](C[C@H]12)[C@]4(C)C3,111%,101%,94.4%,98%,119%,100%,104%,99.4%,106%,94.8%,103%,105%,88.9%,95.7%,104%,99%,99%,94.1,103%,107%
Cc1nc(-c2ccccc2)cc2c(O)c(C(=O)N/N=C/Cc3ccccc3)[nH]c(=O)c12,113%,76.6%,116%,113%,127%,103%,117%,103%,94.5%,106%,106%,93.8%,90.7%,110%,98.8%,90%,107%,,115%,95.7%
O=c1[nH]c(=S)c2c(n1CCCO)CCC2,108%,93.4%,92.9%,102%,113%,100%,102%,104%,96.7%,97%,101%,104%,88%,102%,101%,103%,101%,,111%,96.5%
